Hits are enriched below; roughly 21% of the tested compounds scored in any of these assays.
Cycloheximide cs: counter-screen for Shiga toxin inhibitors: cycloheximide protein synthesis inhibition | cell reporter, cycloheximide protein synthesis inhibition counterscreen | 12% of 300,000 active | AID 2314 | max response, %; in the data active means max response mostly above about 13%, no sharp cut-off; inactive means mostly below about 14%; further: read at 38.3 µM for the half of the compounds with a filed dose; 0% is about no effect
NS1 function inh: influenza NS1 inhibition | AID 2326 | 0.4% of 270,000 active | Potency, µM (highest dose often 46.1 µM), inactives show at the highest dose activity, positive = more growth; calls by dose curve; further: potency means the concentration at half of the fitted maximal effect; actives are rising curves; nearly all actives have a fitted effect of over 50% in size
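A cell-based growth assay was used: compounds that relieve NS1-induced slow growth of budding yeast raise OD600. Assay medium was yeast nitrogen base with ammonium sulphate and -URA supplement, pH 6.0, with 2% galactose.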
Sm TGR block: inhibitors of Schistosoma mansoni thioredoxin glutathione reductase | Potency, µM (highest dose often 114 µM), for inactives: at the highest dose activity change, negative = inhibition, actives largely listed as inhibitors | 3% of 360,000 active | Q962Y6 | purified TGR, DTNB reduction, TNB absorbance 405 nm; further: potency means the concentration at half of the fitted maximal effect; on the % scale 0 is the no-effect control and ±100 the full control effect; nearly all actives have a fitted effect of over 60% in size
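Kinetic colorimetric format: TGR-catalysed, NADPH-driven DTNB reduction monitored via TNB absorbance. Enzyme dispensed at 20 nM; compound exposure 15 min at room temperature before reaction start.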
Pf growth 48h: P. falciparum growth inhibition at 48 hours (one generation); P. falciparum luciferase growth in erythrocytes, 48 h; Potency, µM (highest dose often 28.7 µM), without a hit: at the top dose activity change, negative = inhibition, actives largely listed as inhibitors; 5.9% of 310,000 active; further: potency means the concentration at half of the fitted maximal effect; on the % scale 0 is the no-effect control and ±100 the full control effect
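First compound was added to culture medium, then infected red cells at 0.1% parasitemia and 2% hematocrit (final). After incubation at 37 C under 5% CO2, luciferase detection reagent was dispensed and light output recorded.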
Pf growth 96h: P. falciparum growth inhibition at 96 hour, primary screen for plastid delayed-death inhibitors. P. falciparum luciferase reporter growth, 96 h. Potency, µM (highest dose often 28.7 µM), inactives show at the highest dose activity change, negative = inhibition, usual class: inhibitors. 6.9% of 320,000 active. AID 504834; further: potency means the concentration at half of the fitted maximal effect; on the % scale 0 is the no-effect control and ±100 the full control effect
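96 h incubation, 37 C, 5% CO2, of luciferase-reporter P. falciparum-infected RBCs (2% hematocrit, 0.05% parasitemia final) with test compounds; endpoint luminescence.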
Shiga toxin inh: Shiga toxin inhibition; Vero cells, Shiga toxin protein synthesis inhibition reporter; inhibition, % at 38.7 µM; 9.2% of 290,000 active; AID 2315; in the data active means inhibition mostly above about 28%, no sharp cut-off; inactive means mostly below about 43%; further: 0% is about no effect
Starred values were filed as active, the others as inactive; i = inactive; ? = inconclusive; . = no result shown; [ ] = another dose, or the depositor's remark. Unless noted, the call rests on the fitted dose curve; in most records, active means well fitted curve in the direction sought with a large enough effect; inconclusive means small, poorly fitted or top-dose-only effect, or another doubt; inactive means no such curve, though single readings can be large; an effect the other way counts as inactive or inconclusive.

SMILES | Cycloheximide cs | NS1 function inh | Sm TGR block | Pf growth 48h | Pf growth 96h | Shiga toxin inh
CC(C)(C)OC(=O)N1CCC(c2c(C(=O)N3CCN(c4ccccc4)CC3)cnn2-c2ccccc2)CC1 | . | . | 2% | . | . | .
Cc1ccccc1C(=O)OCc1cc(=O)n2nc(-c3cccs3)sc2n1 | . | . | 0% | . | . | .
CCOc1ccc(S(=O)(=O)N2CCN(C(=S)NCc3ccccc3)CC2)cc1 | 1 | 3% | -1% | 2.3µM* | 2.1µM* | -10
CC(CN1CCC(n2nccc2NC(=O)CCCc2ccccc2)CC1)c1ccccc1 (centres undefined) | -3 | -4% | 1% | 15µM* | 12µM* | -16
CC(C)Cn1cc(NC(=O)NCc2ccccc2Cl)c2ccccc2c1=O | . | . | 9% | . | . | .
COc1cccc(OCc2nc3ccccc3n2C)c1 | . | . | 12% | . | . | .
CC1Cc2ccccc2N1C(=O)c1cc2cccnc2n(C)c1=O (centres undefined) | . | . | 3% | 35% | -22% | .
COc1ccc(CNC(=O)C(=O)NCC(c2cccs2)S(=O)(=O)c2cccs2)cc1 (centres undefined) | . | . | 28µM* | . | . | .
O=C(N/N=C\c1coc2ccccc2c1=O)c1ccco1 | 14 | 1% | 28µM* | 68% | 65% | 16
COc1ccc(NC(=O)c2nc(C)c(C3(C)CC(c4ccccc4)=NO3)s2)cc1 (centres undefined) | -1 | 1% | 13% | ? | ? | 22
Cc1ccc(/C=N/N2C(=O)c3ccccc3NC2c2ccc(C)cc2)cc1 (centres undefined) | 82* | 4% | -3% | 117% | 67% | 96*
C/C(CC(=O)Nc1cc(C)ccn1)=N\NC(=O)c1ccccc1C | 26* | 3% | 2% | 15% | 6% | 51*
CCn1nc(C)c(NC(=O)CC23CC4CC(CC(C4)C2)C3)c1C | 1 | -10% | 15% | -14% | 8.3µM* | i
CCc1ccc(/C(C)=N/NC(=O)c2ccc(-n3cnnn3)cc2)cc1 | . | . | -3% | ? | ? | .
Cc1ccc(NC(=O)c2ccc(OCc3c(C)noc3C)cc2)nc1 | . | . | -3% | -24% | ? | .
c1ccc(-c2noc(C3CCCCC3)n2)nc1 | 32* | 2% | -4% | 197% | 34% | 66*
Cn1ccnc1SCC(=O)Nc1nc2ccccc2s1 | 34* | -5% | . | 48% | 178% | 72*
Cc1ccc(C(=O)COC(=O)c2ccc(O)cc2)cc1 | 33* | -3% | 9% | 20% | 68% | 94*
Cc1ccccc1-n1ncc2c1CC(C)(C)CC2NC(=O)C1=CC(=O)CC(C)(C)O1 (centres undefined) | -2 | 3% | -25% | ? | 9.3µM* | -6
CCN1C(=O)C(CC(=O)Nc2ccc(F)cc2)N(Cc2cccs2)C1=S (centres undefined) | -6 | 2% | . | 10µM* | 0% | 3
Cc1ccc(NC2=CC(=O)CC(c3ccco3)C2)c(N)c1 (centres undefined) | 37* | 15% | 0% | ? | 5% | 79*
COc1ccc(S(N)(=O)=O)cc1C(=O)N1CCCC1 | 6 | 8% | . | 16% | 11% | 19
Cc1cccc(C(=O)Nc2ccccc2SCC(=O)Nc2ccc(C)c(Cl)c2)c1 | 22* | -1% | 7% | 10% | 19% | 17
COC(=O)c1cc2c(cc1NC(=O)c1cnn(-c3ccccc3)c1-n1cccc1)OCO2 | . | . | 1% | . | . | .
NC(=O)[C@@H]1CCCN1Cc1nc(-c2ccc(C(F)(F)F)cc2)no1 | 16* | 3% | -7%[57.1 µM] | 12% | ? | 12
SMILES | Cycloheximide cs | NS1 function inh | Sm TGR block | Pf growth 48h | Pf growth 96h | Shiga toxin inh
Cc1nc(-c2ccc([N+](=O)[O-])cc2)nc2[nH]ccc(=O)c12 | 30* | -2% | -25% | 221% | 1% | 36
CCN(CC)S(=O)(=O)c1cccc(-c2nnc(SCc3nc4ccccc4s3)o2)c1 | 23* | 3% | -7% | . | ? | 82
Cc1ccc(Cl)cc1N=C(N)N=C(N)N | -3 | 2% | -1% | ? | ? | -10
Cn1cc([N+](=O)[O-])c(C(=O)NC2CCCC2)n1 | 6 | 0% | 0% | 6% | ? | -9
N[C@H](Cc1ccc(O)c(O)c1)C(=O)O | . | 4% | . | . | . | .
CC(C)Oc1ccc(Br)cc1C(=O)N/N=C/c1c[nH]c2ccccc12 | 4 | -1% | 9% | ? | -25% | -6
COc1ccc(-n2nc3ccc(NC(=O)c4c(OC)cccc4OC)cc3n2)cc1 | 36* | . | 1% | . | . | 52
O=C(NCCCN1CCCC1=O)Nc1ccc(Cl)cc1Cl | 16* | -4% | 20% | 15% | -1% | 41
COCCNC(=S)N(C)C1(c2ccccc2Cl)CCCCC1=O (centres undefined) | 6 | . | 1% | 0% | -6% | 19
CS(=O)(=O)Nc1nnc(SCC(=O)N(c2ccccc2)c2ccccc2)s1 | 1 | 14% | -11% | -17% | 2.6µM* | -21
O=C(N/N=C/c1ccccc1C(=O)O)c1ccccc1Br | 7 | . | -1% | 21% | 0% | 38
CCCn1cnc2sc(CC)cc2c1=O | 30* | -1% | -3% | 43% | 33% | 52*
Cc1nc2cc(NC(=O)C3COc4ccccc4O3)ccc2s1 (centres undefined) | 61* | -14% | 9% | 114% | 38% | 54*
O=C(CSc1nc(C(F)(F)F)cc(=O)[nH]1)Nc1ccc2c(c1)OCCO2 | . | . | -17% | 7% | -1% | .
Cc1ccc(Oc2ccc(NC(=O)c3ccco3)cc2)cc1 | 67* | -219% | -5% | 0.93µM* | -2% | 99*
CSc1nsc(SCC(=O)Nc2ccc(F)cc2F)n1 | 32* | -4% | -7% | 86% | 23% | 52*
CCn1c(=O)c2sccc2n(Cc2cccc(C)c2)c1=O | 10 | -11% | 5% | -6% | ? | -3
CCc1ccc(NC(=O)Cn2nc(C)n3cccc3c2=O)cc1 | -8 | 3% | 5% | -6% | 13% | 7
COc1ccccc1-c1nn2c(=O)cc(CN3CCN(C(=O)/C=C/c4ccccc4)CC3)nc2s1 | . | . | -23% | . | . | .
O=C(NC1CCCC1)c1cc(COc2ccc3ncccc3c2)on1 | -3 | -8% | 13% | -20% | -6% | -8
COc1cccc(NC(=O)C2CCN(c3nc4ccccc4nc3C(F)(F)F)CC2)c1 | . | . | 6% | . | . | .

High-throughput results: PubChem BioAssay, National Center for Advancing Translational Sciences (NCATS)
